This is a sample that favours compounds with a hit; in the whole collection about 1.2% have one here.
p97 inhibitor – inhibitors of human p97 ATPase; recombinant p97 ATPase, Kinase-Glo ATP luminescence, 3 h; inhibition, % at 8 µM; 220,000 tested, 0.42% active; AID 1481; in the data active = inhibition above about 15%;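 also: 0% = DMSO vehicle and 100% = wells lacking enzyme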
SUMO HTRF inh – blocks human SUMOylation mediated by UBC9; AID 2006; inhibition, % at 35 µM; 290,000 tested, 0.36% active; HTRF SUMOylation assay, SAE1/SAE2 + UBC9, in vitro; P63279; in the data active = inhibition above about 50%, passing the limit was not always enough
Target sequence (P63279 whole entry, looked up): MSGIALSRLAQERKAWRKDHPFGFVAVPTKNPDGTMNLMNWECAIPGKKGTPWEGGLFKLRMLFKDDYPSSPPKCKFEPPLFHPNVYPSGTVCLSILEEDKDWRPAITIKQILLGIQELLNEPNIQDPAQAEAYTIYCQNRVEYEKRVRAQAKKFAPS
Furin inhibitor – human furin inhibition | inhibition, % at 20 µM or 30 µM | 220,000 tested, 0.061% active | P09958 | purified furin, fluorogenic substrate cleavage; in the data active = inhibition above about 25%
DTT redox prof – compounds producing H2O2 with reducing agent – biochemical, NIH compound library profiling, artefact control for MLSCN library redox annotation, primary screen; AID 878; activation, % at 10 µM; DTT-dependent redox cycling H2O2, phenol red/HRP absorbance; 100% = 100 µM peroxide control, 0% = buffer; 200,000 tested, 0.03% active;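 active = activation of at least 50% relative to the plate's high and low controls in the primary single-dose screen; inactive = activation below 50%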;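 also: compound incubated with DTT at 0.8 mM final as the reducing agent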
PKD1 kinase inh – inhibitors of human PKD1 kinase | Q15139 | 200,000 tested, 0.056% active | PKD1 kinase fluorescence polarization assay | inhibition, % (test concentration not listed); in the data active = inhibition above about 50%
FAS-TE inh – inhibitors of human fatty acid synthase thioesterase domain; P49327; recombinant FAS-TE, OMFH fluorogenic substrate, fluorescence endpoint; inhibition, % at 15 µM; 360,000 tested, 0.67% active; AID 602261;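 active = compounds whose normalised, plate-corrected inhibition of enzyme fluorescence in the single-dose primary screen is 50% or more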;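 also: 0% = DMSO with enzyme and 100% = substrate without enzyme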
* = called active by the depositor; x = not tested or not shown.

SMILES	p97 inhibitor	SUMO HTRF inh	Furin inhibitor	DTT redox prof	PKD1 kinase inh	FAS-TE inh
COC(=O)C1=C(C)N(C)C(=O)NC1c1cc2c(cc1[N+](=O)[O-])OCO2 (configuration not stated)	1.0	65.6*	-4.6	-0.3	-0.9	-5.0
COC(=O)c1[nH]c2cc(OC)ccc2c1NC(=O)CCN1CCCCC1	2.8	12.5	34.4*	0.0	-6.0	-8.3
COc1ccc2c(c1)[C@H]1[C@H](CO2)[C@H](c2ccccc2)[C@]2(C)C(=O)N(Cc3ccc(C)cc3)CC(=O)N12	x	x	x	x	x	63.3*
CCOc1ccccc1N(CC(=O)NC1CCCCC1)S(=O)(=O)c1ccccc1	x	5.4	x	x	x	10.9
Cc1ccc(S(=O)(=O)C(C#N)c2nc3ccccc3nc2N2CCCC2)cc1 (configuration not stated)	19.6*	101.3	-18.3	3.6	-6.8	-1.9
CC(C)N1CCC2(CC1)C(C#N)=C(N)NC(S)=C2C#N	6.7	52.0*	4.5	0.4	8.2	x
Cc1cc(C(=O)Nc2ccc(Cl)cc2)c(C)n1-c1ccccc1	4.6	87.5*	5.3	x	x	33.4
CC(C)(C)c1nnc2sc(SCC(=O)c3ccc(Cl)cc3)nn2c1=O	3.4	-10.4	-15.4	1.9	-9.0	50.8*
CCC(=O)c1ccc(/C=C/c2nc3ccccc3n2C)o1	1.9	61.6*	-8.0	-1.2	4.5	2.8
COC(=O)c1ccccc1NC1=C/C(=N\S(=O)(=O)c2ccc(C(=O)O)cc2)c2ccccc2C1=O	x	91.9*	x	x	x	6.9
CC(C)NC(=O)C1(C)CCN1Cc1ccc(C(F)(F)F)cc1 (configuration not stated)	x	x	x	x	x	-3.6
CC(C)NC(=O)N(C)C[C@@H]1OCCCC[C@@H](C)Oc2ccc(NC(=O)Nc3ccc(F)cc3)cc2C(=O)N([C@H](C)CO)C[C@@H]1C	x	x	x	x	x	-3.0
CC(=O)Nc1ccc(NC(=O)C(C)OC(=O)CSCc2cccc(Cl)c2)cc1 (configuration not stated)	x	x	x	x	x	-2.8
Cc1cccc(C(=O)OCC(=O)NC2CCCCCCC2)c1	x	x	x	x	x	4.2
O=C(Nc1ccc(F)cc1)Oc1ccc[nH]c1=O	-1.3	98.6*	-27.2	x	x	0.2
O=c1c2cc(N3CCOCC3)ccc2[nH]c(=S)n1Cc1ccccn1	4.2	55.4*	-0.2	-2.8	4.1	-6.9
CC(C)(C)N1C(=O)[C@H]2[C@@H](c3ccc(Br)cc3)N3C(=O)N(c4cccc(Br)c4)C(=O)[C@@]3(Cc3ccccc3)[C@H]2C1=O	x	-1.9	x	x	x	85.7*
CC1CCCN(CC(=O)Nc2ccc(S(=O)(=O)N3C(C)CCCC3C)cc2)C1 (configuration not stated)	x	x	x	x	x	9.3
COc1ccc(-c2ccc(C(=O)Nc3cccc(C(F)(F)F)c3)c3occc23)c(C)c1	x	x	x	x	x	22.8
C/C(CC(=O)N1CCN(C=O)CC1)=N\NC(=O)c1cc2ccccc2cc1O	7.0	65.1*	-14.5	0.8	-10.7	-7.5
CCOC(=O)CSc1n[nH]c(=S)s1	14.5*	7.2	-16.5	x	x	-6.0
COc1ccc(OC)c(CC(NC(C)=O)C(=O)NC2CCN(S(=O)(=O)c3ccc(NC(C)=O)cc3)CC2)c1 (configuration not stated)	x	10.4	x	x	x	-1.8
COc1ccc(NS(=O)(=O)c2ccc(NC(=O)C(CCSC)NC(N)=O)cc2)cc1 (configuration not stated)	4.5	16.0	-22.9	x	x	-2.8
O=C(CSc1n[nH]c(=O)n1C1CC1)c1c[nH]c2ccccc12	x	x	x	x	x	-4.1
Cc1ccc(C(=O)CSc2nn3c(=O)c(C(C)(C)C)nnc3s2)cc1	-0.2	-7.5	-13.1	0.1	-2.8	-8.4
SMILES	p97 inhibitor	SUMO HTRF inh	Furin inhibitor	DTT redox prof	PKD1 kinase inh	FAS-TE inh
O=C(Nc1ccccc1Cc1ccccc1)c1ccccc1NS(=O)(=O)c1ccc(Cl)s1	2.7	58.5*	-18.4	-0.1	5.5	40.0
COc1ccc(NC(=O)CSc2nncn2C)cc1OC	7.9	6.0	26.9*	0.6	3.3	-7.0
N#C/C(=C\c1c(N2CCCCC2)nc2ccccn2c1=O)S(=O)(=O)c1ccccc1	4.9	8.3	-4.2	x	x	44.5
O=C(C[C@H]1C[C@H](C(=O)N2CCCCC2)[C@@]2(CCc3ccccc3)c3[nH]c4ccc(Cl)cc4c3CCN2C1=O)NCc1cccc(C(F)(F)F)c1	x	x	x	x	x	36.0
NC(=O)c1ccccc1N/C=C/C(=O)c1ccc(F)cc1	-20.9	14.9	27.2*	4.9	-8.7	-11.1
O=C(Nc1ccc(Cl)c(Cl)c1)Nn1cnnc1	x	66.9*	x	x	x	-17.2
Cc1ccc(-c2cc(-c3ccco3)c3c(N)c(C(=O)NN)oc3n2)cc1	14.2	55.4*	-8.2	x	x	-1.9
COc1ccc2c(c1)OC[C@H]1[C@H]2N2C(=O)c3cc(OC)c(OC)cc3NC(=O)[C@@]2(C)[C@H]1c1ccccc1	x	x	x	x	x	91.3*
COc1cc(CCc2ccccc2)c(C(=O)O)c(O)c1CC=C(C)C	x	x	x	x	x	19.2
O=C(O)c1cc(S(=O)(=O)N2CCN(S(=O)(=O)c3ccc4ccccc4c3)CC2)ccc1Br	x	x	x	x	x	13.9
CC(=O)c1ccc(N2CCN(S(=O)(=O)c3ccc4c5c3CC(=O)N5CC(C)S4)CC2)cc1 (configuration not stated)	x	13.4	x	x	x	18.8
Cc1nc2scc(-c3ccccc3)c2c(=O)n1N	7.1	29.4	-25.2	-1.1	6.8	-7.1
O=P(OCC1CCCO1)(OCC1CCCO1)OCC1CCCO1 (configuration not stated)	x	x	x	x	x	-11.5
FCCCOc1ccc(-c2nccc(-c3ccc(F)cc3)n2)cc1	-4.6	-11.4	-10.8	-2.1	-5.4	25.8
COc1ccc(CC(=O)NCCc2ccc(OC)c(OC)c2)cc1	x	23.6	x	x	x	-2.8
CCOC(=O)C(C(=O)NCC1CCCO1)C1CCCCC1 (configuration not stated)	5.0	-1.3	28.0*	1.4	5.2	-4.9
O=C(NCC1CC1)c1csc([C@@H]2O[C@H](CO)[C@H](O)[C@H](O)[C@H]2O)n1	x	x	x	x	x	-7.5
COc1ccc(C(=O)Nc2ccc(C(=O)NCCc3ccc(OC)c(OC)c3)cc2)cc1	0.1	60.0*	-28.7	0.7	5.5	-8.8
O=[N+]([O-])c1ccc(Nc2c3ccccc3nc3ccccc23)cc1	10.5	-31.6	-26.3	-0.8	67.0*	27.5
CCCC(=O)Nc1ccc2oc(-c3cncc(Br)c3)nc2c1	3.4	52.0*	-17.2	-0.3	-3.9	-3.2
CCC(=O)N1CCc2cc(S(=O)(=O)NCCc3ccc(S(N)(=O)=O)cc3)ccc21	x	-0.9	x	x	x	-3.8
CCN(CC(=O)Nc1ccccc1C(F)(F)F)C(=O)CN1C(=O)NC(C)(c2ccccc2)C1=O (configuration not stated)	x	x	x	x	x	-6.3
